# Assay results published in PubChem BioAssay (NCATS).
# Values joined by “and” are separate entries in the source; they are usually repeats but may differ in a detail not shown here. Equal entries are not always repeated. Inconclusive results are not listed. Entries that show only a call come without a potency. Values without a mark were called inactive. Active and inactive are the calls of the source. Calls follow the shape of the dose curve; as a rule, active = well fitted cell-killing curve with a large enough effect; inconclusive = small, poorly fitted or top-dose-only effect; inactive = flat fitted curve, though single readings scatter.
# Test: qHTS of pediatric cancer cell lines to identify multiple opportunities for drug repurposing: Primary screen for DAOY cells (AID 1347090); also: nearly all actives have a fitted effect of over 55% in size
# Details: DAOY medulloblastoma viability, CellTiter-Glo luminescence, 48 h; series mostly up to 46 µM; activity change, negative = cytotoxic: at the top concentration
# Outline: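 Viability measured as metabolically active cells via CellTiter-Glo luminescence following 48 hours of compound exposure, 11-point dilutions in confirmatory testing. 500-1,000 cells/well plated 5 hours before dosing; controls were DMSO and 2.3 µM bortezomib.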
# Potency is read from the fitted curve at half-maximal effect.
SMILES,Potency,"activity change, negative = cytotoxic [%]"
O=C1CCC(N2C(=O)c3ccccc3C2=O)C(=O)N1 (stereo not drawn),inactive,
CCOC(=O)C1=C[C@]2(CC)CCCN3CCc4c(n1c1ccccc41)[C@@H]32,inactive,
Cn1cnc([N+](=O)[O-])c1Sc1ncnc2nc[nH]c12,1.91 µM (active) and 6.68 µM (active) and 5.9 µM (active),
CN1CCN(CCCN2c3ccccc3Sc3ccc(C(F)(F)F)cc32)CC1,,-14.5
Oc1ccc(C2CNCCc3c2cc(O)c(O)c3Cl)cc1 (stereo not drawn),inactive,
COc1ccc([C@@H]2CC(=O)c3c(O)cc(O[C@@H]4O[C@H](CO[C@@H]5O[C@@H](C)[C@H](O)[C@@H](O)[C@@H]5O)[C@@H](O)[C@H](O)[C@@H]4O)cc3O2)cc1O,,-0.362
Nc1ccc(S(=O)(=O)Nc2ccnn2-c2ccccc2)cc1,inactive,
CCCCNc1cc(C(=O)O)cc(S(N)(=O)=O)c1Oc1ccccc1,inactive,
O=c1[nH]cnc2[nH]ncc12,inactive,
CC(C)(C)NCC(O)c1ccc(O)c(CO)c1 (stereo not drawn),inactive,
O=c1n(CCCN2CCN(c3cccc(Cl)c3)CC2)nc2ccccn12,inactive,
O=C(O)COCCN1CCN(C(c2ccccc2)c2ccc(Cl)cc2)CC1 (stereo not drawn),inactive,
CCn1cc(C(=O)O)c(=O)c2cc(F)c(N3CCNC(C)C3)c(F)c21 (stereo not drawn),inactive,
CC(C)NCC(O)COc1ccc(COCCOC(C)C)cc1 (stereo not drawn),inactive,
CCCC(CCC)C(=O)O,,0.263
Nc1nc2c(ncn2COCCO)c(=O)[nH]1,inactive,
Cc1cnc(NC(=O)C2=C(O)c3ccccc3S(=O)(=O)N2C)s1,inactive,
O=NN(CCCl)C(=O)NCCCl,inactive,
